This is an account of results in PubChem BioAssay.

SMILES strings stand for the structures. Unmarked numbers belong to inactive results. For some of these results: Results with a measured potency or affinity are listed apart. Activity calls are given as the source filed them. Unless noted, how the calls were made is not given here.

A short description of assay [1]: antimalarial activity against Dd2 strain (AID 2302;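 active means growth inhibition above 50% at the single 2 µM test dose, taken to imply half-maximal potency below 2 µM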;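 further: 0% = DMSO untreated growth and 100% = chloroquine plus artemisinin killed control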). The settings on record: P. falciparum Dd2 in RBCs, LDH growth readout, 72 h; at 2 µM; active compounds read high.
Assay [2] in a line: human hepatoma cell viability loss – ATP luminescence, cytotoxicity control for P. falciparum antimalarial project, primary screen (AID 2303;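 active means inhibition above 50%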;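 further: 0% = DMSO wells and 100% = digitonin-killed cells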). Conditions: HepG2 viability, 24-48 h, at 10 µM, active compounds read high.
Assay [3] has as its target L-lactate dehydrogenase (Plasmodium falciparum (isolate CDC / Honduras)) (UniProt Q27743). The experiment in a line: PfLDH activity inhibition – cell lysate, 3D7 strain, counter-screen for P. falciparum growth inhibition project (AID 2304).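 Further: 0% = vehicle and 100% = reference inhibitor.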 Conditions: P. falciparum 3D7 crude extract, LDH APAD/NBT absorbance; at 2 µM; active compounds read high. On the technique in general: A counterscreen serves to expose hits that act by an unwanted route or on another target.

Assay [4] in a line: inhibition of 3D7 malaria parasite growth – strain 3D7 (AID 2306).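 Further: 0% = DMSO wells and 100% = chloroquine plus artemisinin control wells.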 Conditions: P. falciparum 3D7 erythrocytic growth, LDH absorbance, 72 h; at 2 µM; active compounds read high.
Assay [5] concerns the target Calcium-dependent protein kinase 1 (Plasmodium falciparum (isolate 3D7)) (UniProt P62344). Put plainly: PfCDPK1 kinase inhibitors, biochemical, TCAMS library (AID 1159585; cut-off not given, nearly all actives have IC50 up to about 0.98 µM;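 further: inhibitors leave more ATP so luminescence rises with inhibition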). Conditions: recombinant PfCDPK1, Kinase-Glo ATP depletion luminescence. In general terms: Kinase-Glo reads ATP consumption through a luciferase reaction.
Assay [6] deals with Plasmodium falciparum protein kinase 6 (PK6, PF3D7_1337100) (UniProt Q8IDW1). The experiment in a line: PfPK6 kinase inhibitors, biochemical, TCAMS library (AID 1159586). Conditions: recombinant PfPK6, Kinase-Glo ATP depletion luminescence.
Chain of Plasmodium falciparum protein kinase 6 (PK6, PF3D7_1337100) (Q8IDW1 1-305): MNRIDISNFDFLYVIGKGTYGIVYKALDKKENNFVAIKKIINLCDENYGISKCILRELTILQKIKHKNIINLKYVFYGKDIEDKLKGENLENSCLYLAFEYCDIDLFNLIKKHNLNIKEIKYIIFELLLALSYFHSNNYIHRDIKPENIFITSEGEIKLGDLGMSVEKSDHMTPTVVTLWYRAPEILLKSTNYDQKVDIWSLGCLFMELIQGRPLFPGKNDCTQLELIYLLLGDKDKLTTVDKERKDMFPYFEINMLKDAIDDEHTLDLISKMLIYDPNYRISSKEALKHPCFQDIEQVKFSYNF
Assay [7] concerns the target Protein kinase 7 (PK7), Plasmodium falciparum 3D7 (PF3D7_0213400) (UniProt Q7YTF7). The experiment in a line: inhibition of Plasmodium PK7 catalytic activity – biochemical, TCAMS antimalarial set, Kinase-Glo luminescence (AID 1159587). Conditions: recombinant PfPK7, Kinase-Glo ATP depletion luminescence.
Assay [8] has as its target Calcium-dependent protein kinase 4 (Plasmodium falciparum (isolate 3D7)) (UniProt Q8IBS5). Put plainly: PfCDPK4 kinase inhibitors, biochemical, TCAMS library (AID 1159588; cut-off not given, nearly all actives have IC50 up to about 0.91 µM). Conditions: recombinant PfCDPK4, Kinase-Glo ATP depletion luminescence.

Chain of L-lactate dehydrogenase (Plasmodium falciparum (isolate CDC / Honduras)) (Q27743 whole entry, looked up): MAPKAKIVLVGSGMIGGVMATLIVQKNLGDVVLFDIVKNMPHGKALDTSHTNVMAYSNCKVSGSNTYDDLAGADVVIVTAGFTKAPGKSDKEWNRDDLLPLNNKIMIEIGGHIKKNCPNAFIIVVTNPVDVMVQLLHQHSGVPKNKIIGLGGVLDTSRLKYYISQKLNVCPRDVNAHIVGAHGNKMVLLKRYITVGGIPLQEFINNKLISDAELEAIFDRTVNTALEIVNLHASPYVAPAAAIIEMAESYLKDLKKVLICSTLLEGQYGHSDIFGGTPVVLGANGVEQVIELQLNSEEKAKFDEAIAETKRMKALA
Chain of Calcium-dependent protein kinase 4 (Plasmodium falciparum (isolate 3D7)) (Q8IBS5 whole entry, looked up): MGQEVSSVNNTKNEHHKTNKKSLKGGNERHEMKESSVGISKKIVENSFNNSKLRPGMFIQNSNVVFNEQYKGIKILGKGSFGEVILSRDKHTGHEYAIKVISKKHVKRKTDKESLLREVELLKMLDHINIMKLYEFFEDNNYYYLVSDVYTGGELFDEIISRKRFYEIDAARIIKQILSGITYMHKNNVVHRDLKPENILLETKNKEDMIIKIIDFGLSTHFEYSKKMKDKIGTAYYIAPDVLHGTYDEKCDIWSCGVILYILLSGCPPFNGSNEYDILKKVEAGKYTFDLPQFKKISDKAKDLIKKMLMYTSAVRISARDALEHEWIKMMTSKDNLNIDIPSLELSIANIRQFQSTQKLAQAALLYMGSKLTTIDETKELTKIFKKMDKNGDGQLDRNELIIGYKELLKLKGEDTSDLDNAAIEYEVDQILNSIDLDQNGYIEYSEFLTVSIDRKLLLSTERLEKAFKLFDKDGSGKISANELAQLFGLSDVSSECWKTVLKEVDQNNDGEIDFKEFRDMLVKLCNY
Chain of Calcium-dependent protein kinase 1 (Plasmodium falciparum (isolate 3D7)) (P62344 whole entry, looked up): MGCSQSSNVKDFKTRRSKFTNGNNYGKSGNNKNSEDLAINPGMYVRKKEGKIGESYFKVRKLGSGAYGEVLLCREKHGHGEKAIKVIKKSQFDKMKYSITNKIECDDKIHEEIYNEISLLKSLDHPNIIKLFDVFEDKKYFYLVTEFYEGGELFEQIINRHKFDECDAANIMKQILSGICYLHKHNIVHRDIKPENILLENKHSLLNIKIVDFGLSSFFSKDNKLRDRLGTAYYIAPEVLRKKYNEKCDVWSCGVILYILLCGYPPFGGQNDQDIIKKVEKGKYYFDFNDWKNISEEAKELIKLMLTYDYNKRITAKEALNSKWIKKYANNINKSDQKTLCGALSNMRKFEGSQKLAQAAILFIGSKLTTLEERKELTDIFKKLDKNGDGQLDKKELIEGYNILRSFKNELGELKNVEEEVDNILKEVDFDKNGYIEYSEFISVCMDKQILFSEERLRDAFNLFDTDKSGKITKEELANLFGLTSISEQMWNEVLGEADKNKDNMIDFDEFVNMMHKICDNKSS
Chain of Protein kinase 7 (PK7), Plasmodium falciparum 3D7 (PF3D7_0213400) (Q7YTF7 1-343): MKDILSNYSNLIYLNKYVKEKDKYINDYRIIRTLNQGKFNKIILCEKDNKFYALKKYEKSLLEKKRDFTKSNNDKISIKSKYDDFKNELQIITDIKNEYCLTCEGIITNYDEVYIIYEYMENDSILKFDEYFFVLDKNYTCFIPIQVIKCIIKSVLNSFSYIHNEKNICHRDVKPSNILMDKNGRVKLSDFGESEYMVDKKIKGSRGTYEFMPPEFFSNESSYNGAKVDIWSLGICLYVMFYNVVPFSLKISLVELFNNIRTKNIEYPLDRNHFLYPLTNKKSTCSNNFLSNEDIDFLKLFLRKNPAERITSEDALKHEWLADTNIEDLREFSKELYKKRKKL

Turning to `CC(C)CN1CCN(c2nc(C#N)c3c(c2C(=S)NC2CCCCC2)CC(C)(C)OC3)CC1`, the growth inhibition was 99% (active) in assay [1] and 101% (active) in assay [4]. In addition, the inhibition (as a rule, the change of the read-out against control, counted positive when it falls) in assay [2] is -4%; in assay [3], -2%. Moreover, the result in assay [5], in assay [6], in assay [7] and in assay [8] was inactive.
Take `CN(C)CCOc1ccc(NC(=O)NC(C)(C)c2nc(-c3ccc(Cl)c(O)c3)c(-c3ccncc3)[nH]2)cc1`: the growth inhibition in assay [1] and in assay [4] was 98% (active) each time. The inhibition was 22% in assay [2] and 5% in assay [3]. For the same compound, the outcome in assay [5], in assay [6], in assay [7] and in assay [8] was inactive.
Turning to `O=C(NC1CCC(N2CCN(c3cccc4[nH]ccc34)CC2)CC1)c1cc2cccnc2[nH]1` (stereo not given), the results for the growth inhibition in assay [1] and in assay [4] were 85% (active) and 99% (active), respectively. In addition, the inhibition in assay [2] was 9%; in assay [3], -2%. Also, the result in assay [5], in assay [6], in assay [7] and in assay [8] was inactive.
As to `Nc1ncc(Cc2cc(Cl)c(N)c3ncccc23)c(N)n1`, the results for the growth inhibition in assay [1] and in assay [4] were 95% (active) and 89% (active), respectively. Further, the inhibition was 5% in assay [2] and 1% in assay [3]. Moreover, the outcome in assay [5], in assay [6], in assay [7] and in assay [8] was inactive.
Regarding `COc1ccc(C(=O)CCC(=O)N(Cc2ccc(-c3ccc(CNCCc4ccc(S(C)(=O)=O)cc4)cn3)cc2)C2CCN(Cc3ccccc3)CC2)cc1F`, the growth inhibition was 72% (active) in assay [1] and 99% (active) in assay [4]. Moreover, the results for the inhibition in assay [2] and in assay [3] were 20% and 2%, respectively. For the same compound, the result in assay [5], in assay [6], in assay [7] and in assay [8] was inactive.
On to `CC(C)CCNCc1ccc(OCc2cccc(C(=O)Nc3ccccc3)c2)c(I)c1`, for which the values for the growth inhibition in assay [1] and in assay [4] were 59% (active) and 100% (active), respectively. The values for the inhibition in assay [2] and in assay [3] were 25% and 0%, respectively. Further, the result in assay [5], in assay [6], in assay [7] and in assay [8] was inactive.
Turning to `c1ccc(Oc2ccc(Nc3nncc4ccccc34)cc2)cc1`, the growth inhibition in assay [1] was 82% (active); in assay [4], 86% (active). Further, the inhibition in assay [2] is 20%; in assay [3], 1%. Besides, the result in assay [5], in assay [6], in assay [7] and in assay [8] was inactive.
`O=C1NC(=O)C(c2ccc(Cl)cc2)=C1Nc1cccc(S(=O)(=O)C(F)(F)F)c1`: the growth inhibition in assay [1] was 51% (active); in assay [4], 99% (active). In addition, the inhibition in assay [2] was 1%; in assay [3], -2%. Moreover, the result in assay [5], in assay [6], in assay [7] and in assay [8] was inactive.
For `COc1c(C2CCN(CCN3CCC(NC(=O)c4ccc(-c5ccc(C(F)(F)F)cc5)cc4)CC3)CC2)ccc2c1CCCC2`, the growth inhibition is 35% in assay [1] and 82% (active) in assay [4]. Besides, the inhibition in assay [2] was 42%; in assay [3] it was 0%. Further, the result in assay [5], in assay [6], in assay [7] and in assay [8] was inactive.
As to `CC(C)NCc1ccc(-c2ccc(-c3nc4ccc(F)cc4[nH]3)cc2)cc1`, the growth inhibition was 100% (active) in assay [1] and 101% (active) in assay [4]. The inhibition is 14% in assay [2] and -5% in assay [3]. Besides, the outcome in assay [5], in assay [6], in assay [7] and in assay [8] was inactive.
`COc1cc(OC)c(NC(=O)Nc2ccnc3ccccc23)cc1Cl`: the growth inhibition in assay [1] is 9%; in assay [4], 97% (active). For the same compound, the inhibition is 19% in assay [2] and -2% in assay [3]. Further, the outcome in assay [5], in assay [6], in assay [7] and in assay [8] was inactive.
For `CC(NC(=O)c1cc(-c2ccccc2)nc2c1cnn2C(C)C)C1CC1` (stereo not given), the growth inhibition in assay [1] is 88% (active); in assay [4], 101% (active). In addition, the inhibition in assay [2] is 35%; in assay [3], -2%. Further, the result in assay [5], in assay [6], in assay [7] and in assay [8] was inactive.
Take `O=C(NCCN1CCCc2ccccc21)C1CCN(c2nc(-c3ccc(Cl)cc3)no2)CC1`: the growth inhibition was 62% (active) in assay [1] and 86% (active) in assay [4]. For the same compound, the figures for the inhibition in assay [2] and in assay [3] were 11% and -1%, respectively. The result in assay [5], in assay [6], in assay [7] and in assay [8] was inactive.
`COc1cc(Nc2ccc3cc(S(=O)(=O)N4CCCCC4C)ccc3n2)cc(OC)c1OC` (stereo not given): the growth inhibition is 78% (active) in assay [1] and 88% (active) in assay [4]. Besides, the inhibition in assay [2] was -5%; in assay [3] it was -1%. The outcome in assay [5], in assay [6], in assay [7] and in assay [8] was inactive.
Take `COc1ccc(F)cc1-c1ccccc1CNC(=O)c1cnn(-c2ccc([N+](=O)[O-])cc2)c1C(F)(F)F`: the growth inhibition in assay [1] is 75% (active); in assay [4] it was 89% (active). In addition, the inhibition was -3% in assay [2] and -4% in assay [3]. The outcome in assay [5], in assay [6], in assay [7] and in assay [8] was inactive.
For the compound `COC(=O)CCCOc1cc(Cc2cnc(N)nc2N)cc(OC)c1OC`, the growth inhibition was -4% in assay [1] and 95% (active) in assay [4]. The inhibition in assay [2] is 12%; in assay [3], -6%. Moreover, the result in assay [5], in assay [6], in assay [7] and in assay [8] was inactive.
`COc1ccc2nccc([C@@H](O)CN3CCC(NC(=O)C(c4cc5ccccc5o4)N4CCC(Cc5ccccc5)CC4)CC3)c2c1` (stereo not given in full): the growth inhibition is 82% (active) in assay [1] and 100% (active) in assay [4]. Also, the values for the inhibition in assay [2] and in assay [3] were 11% and 0%, respectively. Besides, the result in assay [5], in assay [6], in assay [7] and in assay [8] was inactive.
Turning to `Cc1cc(NN=Cc2ccccc2[N+](=O)[O-])c2ccccc2n1`, the growth inhibition in assay [1] and in assay [4] was 100% (active) throughout. Besides, the figures for the inhibition in assay [2] and in assay [3] were 10% and -2%, respectively. In addition, the result in assay [5], in assay [6], in assay [7] and in assay [8] was inactive.
Turning to `COc1ccc(CNc2nccc3ccc(-c4ccc(N)nc4)cc23)cc1`, the values for the growth inhibition in assay [1] and in assay [4] were 49% and 93% (active), respectively. For the same compound, the values for the inhibition in assay [2] and in assay [3] were 7% and 2%, respectively. Moreover, the result in assay [5], in assay [6], in assay [7] and in assay [8] was inactive.
For `NC1CCN(c2nc(NCCc3ccc(O)cc3)nc(NCc3ccccc3-c3ccccc3)n2)CC1`, the growth inhibition in assay [1] is 32%; in assay [4], 99% (active). The results for the inhibition in assay [2] and in assay [3] were 14% and 4%, respectively. Also, the result in assay [5], in assay [6], in assay [7] and in assay [8] was inactive.
